Results reported in PubChem BioAssay (NCI).
About 83,000 compounds went through this panel and 20% of them were active in at least one assay; those are over-represented in the sample as a whole.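 Note: values are percent growth. 100 is the growth of untreated cells, values between 100 and 0 indicate rising inhibition; between -100 and 0 indicates cell death.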 Unmarked numbers belong to inactive results. Activity calls are given as the source filed them.

Test system: SK-MEL-28 melanoma
Experiment: NCI-60 one-dose screen, 48 h (100 = growth as untreated, 0 = no growth, -100 = all killed)
Details: 10 µM unless noted
Method: Growth inhibition of the SK-MEL-28 human tumor cell line is measured as a screen for anti-cancer activity. Cells are grown in 96 well plates and exposed to the test compound for 48 hours. Compounds are tested at a single concentration, which is 10^-5 M for most compounds. The reported endpoint is percent growth (GI% or GIPRCNT), where numbers from 0 - 100% represent growth inhibition, and numbers from -100% - 0 represent cell death. For example, a value of 40 represents 60% growth inhibition. A value of 0 means no net growth occurred over the course of the experiment. A value of -40 indicates 40% of cells at the beginning of the experiment died by the end of the experiment. A value of -100 means all cells are dead at the end of the experiment.
NCI-60 Human Tumor Cell Lines Screen was performed using the standard one-dose NCI protocol, which is described in more detail at https://dtp.cancer.gov/discovery_development/nci-60/default.htm.
Compounds with GIPRCNT values below 10 were considered active. Activity score was based on GIPRCNT using the following formula: […]
Score is 0 for GIPRCNT values of 100 or above, 50 for GIPRCNT values of 0, and 100 for GIPRCNT values of -100.

Structure (SMILES)	growth
COc1cc(-c2cc(C(=O)Nc3nc4ccccc4s3)nc3cc(-c4ccccc4)nn23)cc(OC)c1OC	39.9%
O=C(Nc1ccncc1)C(=O)c1cn(S(=O)(=O)c2cccc(F)c2)c2ccccc12	55.5%
COC(=O)CCC1=C(C)C(C)=N/C1=C\c1[nH]c(-c2ccc[nH]2)cc1OC	10.7%
O=C(Nc1ccc(Nc2ccncc2)cc1)c1ccc(Nc2ccnc3ccc([N+](=O)[O-])cc23)cc1[N+](=O)[O-]	54.6%
C=CC1=C(C(=O)O)N2C(=O)[C@@H](NC(=O)/C(=N\O)c3csc(N)n3)[C@H]2SC1 (stereo in doubt)	111%
CN(C)c1ccc2[nH]c3c(C(N)=O)cc(=O)c(=O)c=3oc2c1	85.8%
CCCOc1ccc2c(c1)CC[C@@H]1[C@@H]2CC[C@@]2(C)[C@H]1CC[C@]2(C)O	85.3%
Cc1cc2c(cc1[N+](=O)[O-])NC(CNC(C)C)CC2 (stereo not given)	114%
O=C1c2ccccc2-c2c1nc1ccccc1[n+]2[O-]	113%
CNc1ccc(CSc2ccc(Cl)cc2)cc1	112%
c1cnc2ccc3ncccc3c2c1	85.5%
CCOC(=O)/C(=C/c1ccccc1)C(=O)c1ccccc1	94.3%
COc1ccc(-c2cnnn2-c2cc(OC)c3c(c2)OCO3)cc1	55%
COc1c(O)cc2oc3cc(O)c(CC=C(C)C)c(O)c3c(=O)c2c1C/C=C(\C)CCC=C(C)C	94.4%
O=C(Nc1ccccc1Cl)c1cnc2ccc(C3CCNCC3)cn12	102%
COc1ccc2c(c1)nc(N)c1c3cc(C)c(C)cc3cn21	81.1%
COc1c(C)c2c(c(O)c1C/C=C(\C)CCC(=O)OCCN1CCOCC1)C(=O)OC2	35.8%
CC(=O)Nc1ccc2c(c1)Cc1c(F)c(F)c(F)c(F)c1-2	102%
Nc1cc(Cl)c(S(N)(=O)=O)cc1S(N)(=O)=O	121%
OC(CCC(O)(c1ccccc1)c1ccccc1)(c1ccccc1)c1ccccc1	112%

Structure (SMILES)	growth
CC[N+](C)(CC)CCCC(C)Nc1ccnc2cc(Cl)ccc12 (stereo not given)	117%
CCOC(=O)c1c(C)c(C(=O)OCC)n(C)c1C	116%
CO[C@H]1/C=C/O[C@@]2(C)Oc3c(C)c(O)c4c(O)c(c(/C=N/N5CCN(C)CC5)c(O)c4c3C2=O)NC(=O)/C(C)=C\C=C\C(C)[C@H](O)[C@@H](C)[C@@H](O)[C@@H](C)[C@@H](OC(C)=O)[C@@H]1C (stereo not given in full)	101%
COC(=O)CCC1=C(CC(=O)OC)C(C)=N/C1=C\c1[nH]c(-c2ccc[nH]2)cc1OC	56.9%
CC(=O)c1ccc2c3c(n(C)c2c1)CCCC3	96.5%
C=Cc1nn2c(CCC(=O)c3nc4ccccc4[nH]3)nnc2s1	113%
NS(=O)(=O)c1ccc(NC2=C(Cl)C(=O)c3ccccc3C2=O)cc1	124%
CCOc1cc(-c2ccc[nH]2)[nH]c1/C=C1\N=C(C)C(C(=O)OC)=C1C	-83.5% (active)
NC(=O)N/N=C/c1ccc(Br)o1	105%
CC[C@H](C)C(=O)O[C@H]1C[C@@H](C)C=C2C=C[C@H](C)[C@H](CC[C@@H]3C[C@@H](O)CC(=O)O3)[C@H]21	90.6%
COc1ccc(C2CC(c3ccc(OC)c(OC)c3)=NN2C(=O)c2cc(OC)c(OC)c(OC)c2)cc1 (stereo not given)	70.5%
CC(=O)NC1(C(=O)O)CCCC1	88.6%
Cc1cc(C)c(OC(=O)CSc2nc3ccccc3c(=O)n2CCc2ccccc2)cc1C	111%
CCC1(c2ccccc2)Oc2ccccc2-n2c(C#N)c3ccccc3c2C1=O (stereo not given)	114%
Cn1c(N)c(N=O)c(=O)[nH]c1=O	108%
O=C(CCc1nnc(Cn2ccnc2)o1)c1nc2ccccc2[nH]1	116%
COc1cc2c(c(OC)c1OC)CCc1cnoc1-2	123%
C=CCCCCCCCCC(=O)[O][Sn]([CH2]CCC)([CH2]CCC)[CH2]CCC	-93.5% (active)
CC12CCC3C(CCC4CC(=O)/C(=C\O)CC43C)C1CCC(=O)O2 (stereo not given)	114%
COc1cccc2c1O/C(=C\c1c([N+](=O)[O-])ncn1C)C2=O	106%
